Drawing on PubChem BioAssay (NCATS), this text covers Potency and outcome for 18 compounds.

Test [1] is described as follows: P-glycoprotein substrates identified in KB-8-5-11 adenocarcinoma cell line, qHTS therapeutic library screen (AID 1346987). Note: nearly all actives have a fitted effect of over 65% in size. Note: potency is the fitted concentration of half-maximal effect. The gist of the method: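 Luminescence from CellTiter-Glo, read 5 min after addition, quantified survival of KB-8-5-11 (P-gp-overexpressing) cells exposed to compounds for 72 h. AC50 was derived from concentration-response curves.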
Test [2] is described as follows: P-glycoprotein substrates identified in KB-3-1 adenocarcinoma cell line, qHTS therapeutic library screen (AID 1346986). Note: nearly all actives have a fitted effect of over 60% in size. As to conditions: KB-3-1 parental cells viability, CellTiter-Glo, 72 h; at 44.5 µM (top of the series). The gist of the method: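 72 h cell-killing screen, 500 cells/well, CellTiter-Glo luminescence. Paired lines KB-3-1/KB-8-5-11; P-gp dependence checked by tariquidar co-treatment and HEK-293 MDR-19 versus empty-vector cells.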
Background: Quantitative high-throughput screening tests each substance at several concentrations.

The nature of test [3]: NS1 protein of Zika virus - qHTS assay to identify small molecule inhibitors in human HEK 293 cells (AID 1347053). Note: nearly all actives have a fitted effect of over 55% in size. The gist of the method: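 Read-out is a two-antibody TR-FRET for ZIKV NS1, normalized between uninfected cells and infected cells. Compound added 1 h before MR766 infection at MOI 0.5; human HEK 293 cells incubated 24 h, 37 C.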
The nature of test [4]: Identifying Small Molecule Inhibitors of Pancreatic Cancer Stem Cells (SN12C, Spheroid) (AID 1259360). The gist of the method:
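Spheroids grown 14 days in stem cell media on hydrogel-coated nonadherent plates; 2D lines seeded directly. Compounds added after 4 h attachment, 48 h at 37C, 5% CO2; CellTiter-Glo luminescence normalized to DMSO (no inhibition) and no-cell wells (full inhibition).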

Test [5] can be described thus: Identifying Small Molecule Inhibitors of Pancreatic Cancer Stem Cells (A278, Adherent) (AID 1259361).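 Note: viability read after 48 h compound exposure; nearly all actives have a fitted effect of over 35% in size.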 The gist of the method: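 Luminescent ATP readout (CellTiter-Glo) quantifies surviving cells after a 48 h drug incubation. Normalization uses DMSO wells as no inhibition and media-only wells as full inhibition; bortezomib served as positive control.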
The nature of test [6]: Natriuretic polypeptide receptor (hNpr1) antagonism - Pilot counterscreen GloSensor control cell line (AID 1347045; calls by dose curve). The gist of the method:
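Cells were first seeded and incubated overnight at 37C, then loaded with 2% GloSensor substrate for 2 h. Compounds were added for 30 min at room temperature, followed by a baseline read, 50 uM SNP and a final read after 20 min.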
A general note: A counterscreen serves to expose hits that act by an unwanted route or on another target.

Test [7] concerns the target Atrial natriuretic peptide receptor 1 (Homo sapiens) (UniProt P16066). Nature of the test: Natriuretic polypeptide receptor (hNpr1) antagonism - Pilot screen (AID 1347049; calls by dose curve;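 note: HEK293 cells with hNpr1 and GloSensor cGMP luciferase stimulated by 0.1 nM hNppA; agonist-evoked cGMP luminescence read 20 min after hNppA addition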). The gist of the method: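 Cells expressing receptor plus cGMP biosensor are seeded and incubated overnight at 37C, then loaded with GloSensor reagent (2% final) at room temperature for 2 h. Library compounds go on for 30 min. A pre-read precedes agonist (hNppA, 0.1 nM final) and a 20-min readout.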

The target of test [8] is Atrial natriuretic peptide receptor 2 (Homo sapiens) (UniProt P20594). As to the kind of experiment: Natriuretic polypeptide receptor (hNpr2) antagonism - Pilot subtype selectivity assay (AID 1347050; calls by dose curve). The gist of the method:
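Read-out: GloSensor luminescence (CCD imager), baseline vs post-stimulation. HEK293 cells expressing hNpr2; compounds pre-incubated 30-50 min at ambient temperature; hNppC 1 nM final, 20 min.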

Test [9] has as its target T1, Tyrosine-protein phosphatase non-receptor type substrate 1 (Homo sapiens) + Leukocyte surface antigen CD47 (Homo sapiens) (UniProt P78324+Q08722). Nature of the test: CD47-SIRPalpha protein protein interaction - LANCE assay qHTS validation (AID 1347057; active = well fitted curve in the direction sought with a large enough effect in the signal ratio, with a control signal flat, not every such curve was filed as active; the % refers to the signal ratio). The gist of the method:
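Inhibition of soluble CD47/SIRPalpha ectodomain association by titrated compounds, measured as 665/615 nm time-resolved FRET ratio after sequential 30 min room-temperature incubations.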
(In general: Time-resolved FRET reads energy transfer from a long-lived donor to a nearby acceptor.)

For test [10], the target named is T1, Tyrosine-protein phosphatase non-receptor type substrate 1 (Homo sapiens) + Leukocyte surface antigen CD47 (Homo sapiens). Nature of the test: CD47-SIRPalpha protein protein interaction - HTRF assay qHTS validation (AID 1347058; active = well fitted curve in the direction sought with a large enough effect in the signal ratio, not every such curve was filed as active; the % refers to the signal ratio). The gist of the method:
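Soluble extracellular domains (6His-CD47, Avi-tag-biotinylated SIRPalpha) in PBS pH 7.4 with 0.05% IGEPAL CA-630. Compounds were preincubated 30 min at RT with CD47 and anti-His-Eu, then SIRPalpha and SAV-XL665 were added. TR-FRET 665/615 ratio.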

Records with an inconclusive call do not appear. Where a call stands in place of a potency, no number is given. The source made the active and inactive calls. Unless noted, calls come from the whole dose curve; as a rule, active = well fitted curve in the direction sought with a large enough effect; inconclusive = small, poorly fitted or top-dose-only effect, or another doubt; inactive = no such curve, though single readings can be large; an effect the other way counts as inactive or inconclusive.

T1 sequence (P78324 whole entry, looked up, the tested form may be a part): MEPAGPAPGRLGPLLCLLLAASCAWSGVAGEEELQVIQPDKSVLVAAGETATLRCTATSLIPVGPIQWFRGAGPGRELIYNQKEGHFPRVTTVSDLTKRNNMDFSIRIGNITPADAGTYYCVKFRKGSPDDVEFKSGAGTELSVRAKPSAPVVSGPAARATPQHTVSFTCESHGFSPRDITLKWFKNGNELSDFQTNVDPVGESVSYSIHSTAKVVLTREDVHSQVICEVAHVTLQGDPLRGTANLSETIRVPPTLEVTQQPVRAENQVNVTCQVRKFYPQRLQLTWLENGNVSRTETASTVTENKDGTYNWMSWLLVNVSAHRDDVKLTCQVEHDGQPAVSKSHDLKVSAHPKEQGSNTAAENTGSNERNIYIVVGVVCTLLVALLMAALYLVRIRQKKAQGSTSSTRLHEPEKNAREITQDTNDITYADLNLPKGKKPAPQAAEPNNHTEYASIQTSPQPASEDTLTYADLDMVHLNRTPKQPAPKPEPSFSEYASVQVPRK
T1 sequence (Q08722 whole entry, looked up, the tested form may be a part): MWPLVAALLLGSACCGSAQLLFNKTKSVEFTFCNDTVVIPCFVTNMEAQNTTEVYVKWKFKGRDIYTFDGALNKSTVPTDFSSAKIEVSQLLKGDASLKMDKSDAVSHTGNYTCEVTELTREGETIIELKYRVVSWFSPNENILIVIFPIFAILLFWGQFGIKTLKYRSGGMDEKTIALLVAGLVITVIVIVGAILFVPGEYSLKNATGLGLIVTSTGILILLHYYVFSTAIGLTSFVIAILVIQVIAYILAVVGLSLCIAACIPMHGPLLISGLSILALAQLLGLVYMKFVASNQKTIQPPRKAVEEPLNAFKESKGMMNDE
Chain of Atrial natriuretic peptide receptor 2 (Homo sapiens) (P20594 whole entry, looked up): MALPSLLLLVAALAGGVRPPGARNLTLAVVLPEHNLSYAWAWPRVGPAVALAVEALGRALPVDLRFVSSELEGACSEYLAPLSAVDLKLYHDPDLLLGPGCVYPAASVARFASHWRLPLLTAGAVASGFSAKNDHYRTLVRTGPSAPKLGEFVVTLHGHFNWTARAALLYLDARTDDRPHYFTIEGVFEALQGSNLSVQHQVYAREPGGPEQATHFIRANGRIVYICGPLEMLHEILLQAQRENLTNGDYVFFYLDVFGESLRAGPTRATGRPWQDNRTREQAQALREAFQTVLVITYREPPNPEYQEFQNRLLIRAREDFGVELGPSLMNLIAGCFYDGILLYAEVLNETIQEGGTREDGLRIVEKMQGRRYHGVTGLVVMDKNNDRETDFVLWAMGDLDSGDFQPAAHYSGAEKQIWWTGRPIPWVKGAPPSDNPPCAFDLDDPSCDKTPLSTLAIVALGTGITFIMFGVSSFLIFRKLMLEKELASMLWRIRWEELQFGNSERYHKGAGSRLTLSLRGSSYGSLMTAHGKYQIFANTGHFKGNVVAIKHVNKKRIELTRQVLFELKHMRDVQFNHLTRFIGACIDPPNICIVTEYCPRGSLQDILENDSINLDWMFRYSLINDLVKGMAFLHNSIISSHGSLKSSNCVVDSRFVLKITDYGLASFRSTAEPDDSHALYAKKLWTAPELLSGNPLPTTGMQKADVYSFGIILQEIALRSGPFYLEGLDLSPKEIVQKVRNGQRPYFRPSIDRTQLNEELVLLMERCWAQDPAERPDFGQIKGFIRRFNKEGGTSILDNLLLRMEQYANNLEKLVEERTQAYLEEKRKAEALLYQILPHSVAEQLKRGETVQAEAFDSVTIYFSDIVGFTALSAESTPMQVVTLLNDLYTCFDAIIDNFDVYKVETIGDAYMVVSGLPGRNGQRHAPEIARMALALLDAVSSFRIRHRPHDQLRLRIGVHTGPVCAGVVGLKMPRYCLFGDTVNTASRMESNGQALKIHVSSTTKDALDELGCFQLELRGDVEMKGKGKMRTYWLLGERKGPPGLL
Chain of Atrial natriuretic peptide receptor 1 (Homo sapiens) (P16066 whole entry, looked up): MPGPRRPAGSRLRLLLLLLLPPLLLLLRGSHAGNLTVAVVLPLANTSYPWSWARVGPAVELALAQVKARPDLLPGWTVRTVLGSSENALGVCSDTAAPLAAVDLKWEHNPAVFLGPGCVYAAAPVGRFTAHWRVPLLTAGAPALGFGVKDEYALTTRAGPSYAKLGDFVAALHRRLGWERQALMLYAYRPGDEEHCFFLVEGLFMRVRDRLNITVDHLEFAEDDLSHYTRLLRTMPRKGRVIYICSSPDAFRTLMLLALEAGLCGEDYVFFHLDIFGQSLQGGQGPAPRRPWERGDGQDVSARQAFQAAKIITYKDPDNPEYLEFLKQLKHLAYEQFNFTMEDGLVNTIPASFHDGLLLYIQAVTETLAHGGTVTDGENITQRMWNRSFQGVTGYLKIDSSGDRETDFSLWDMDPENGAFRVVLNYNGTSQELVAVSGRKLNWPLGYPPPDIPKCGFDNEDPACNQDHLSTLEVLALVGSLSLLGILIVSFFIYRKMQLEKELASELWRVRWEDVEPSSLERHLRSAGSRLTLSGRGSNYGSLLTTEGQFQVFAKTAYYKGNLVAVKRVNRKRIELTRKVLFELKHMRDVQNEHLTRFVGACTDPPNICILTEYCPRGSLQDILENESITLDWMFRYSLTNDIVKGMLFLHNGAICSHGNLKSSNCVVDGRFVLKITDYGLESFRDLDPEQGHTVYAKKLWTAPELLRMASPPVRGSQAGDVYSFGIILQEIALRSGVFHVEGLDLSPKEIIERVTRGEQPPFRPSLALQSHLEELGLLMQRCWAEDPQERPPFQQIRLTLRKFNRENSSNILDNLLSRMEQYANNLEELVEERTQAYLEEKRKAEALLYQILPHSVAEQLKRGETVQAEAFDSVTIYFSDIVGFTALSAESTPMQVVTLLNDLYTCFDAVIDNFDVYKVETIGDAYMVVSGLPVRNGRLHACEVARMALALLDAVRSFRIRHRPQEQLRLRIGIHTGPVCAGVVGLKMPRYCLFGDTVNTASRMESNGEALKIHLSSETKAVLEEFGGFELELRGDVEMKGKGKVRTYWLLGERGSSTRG

Turning to `CCC1(CC)C(=O)NC(=O)NC1=O`, the Potency entry in [1] was “inactive”.

Take `CCC1(c2cccc(O)c2)CCCCN(C)C1` (centres undefined): the Potency result in [1] was “inactive”.

Regarding `CCOC(=O)NC(C)(C)Cc1ccc(Cl)cc1`, the Potency entry in test [1] is “inactive”.

As for `O=C(N[C@H]1N=C(c2ccccc2F)c2cccc3c2N(CC3)C1=O)c1cc2ccccc2[nH]1`, the result in test [2] was inactive. Besides, the Potency entry in [1] and in test [3] was “inactive” throughout.

For the compound `COCC(=O)N(c1c(C)cccc1C)C(C)C(=O)OC` (centres undefined), the Potency entry in [1] is “inactive”.

As for `Cc1ccc(N=CN(C)C=Nc2ccc(C)cc2C)c(C)c1`, the Potency entry in test [1] was “inactive”.

`O=C(O)c1nn(Cc2ccc(Cl)cc2Cl)c2ccccc12`: the result in test [4], in test [5], in test [6], in test [7], in test [8] and in [9] was inactive. Besides, the result in test [10] was inactive. Besides, the Potency entry in test [1] and in [3] was “inactive” throughout.

`NC(=O)CN1CCCC1=O`: the Potency result in [1] and in test [3] was “inactive” in each case. Moreover, the result in test [6], in [7], in test [8], in [9] and in test [10] was inactive.

As to `CC(C)[N+](C)(CCC(C(N)=O)(c1ccccc1)c1ccccc1)C(C)C`, the Potency result in test [1] is “inactive”.

Take `CC1N=C(N)OC1c1ccccc1` (centres undefined): in test [1], the Potency entry was “inactive”.

As to `COc1ccc2[nH]cc(CCN(C(C)C)C(C)C)c2c1`, the Potency result in [1] was “inactive”.

Consider `CCC1(c2ccccc2)CCC(=O)NC1=O` (centres undefined), for which the Potency entry in [1] is “inactive”.

Regarding `COP(=S)(OC)Oc1ccc(S(N)(=O)=O)cc1`, the Potency result in test [1] is “inactive”.

On to `CCC1(c2cnc[nH]2)Cc2ccccc2C1`, for which the Potency result in test [1] was “inactive”.

As for `COc1ccc2c3c1O[C@H]1[C@@H](O)C=C[C@H]4[C@@H](C2)N(C)CC[C@@]341`, in test [1], the Potency entry is “inactive”.

Consider `CCCCC1C(=O)NC(=O)N(C2CCCCC2)C1=O` (centres undefined), for which the Potency result in [1] is “inactive”.

Take `Cc1c(Cl)c(=O)oc2cc(OP(=O)(OCCCl)OCCCl)ccc12`: in test [1], the Potency is 6.51 µM (active).

On to `CC[n+]1c(-c2ccccc2)c2cc(N)ccc2c2ccc(N)cc21`, for which the Potency result in test [1] is “inactive”.
